High-throughput results (PubChem)
Only some compounds are listed: those with a hit (about 3.5% of all), similar ones and a draw of the others.
FBW7 act: activators of human E3 ligase FBW7; Q969H0; AlphaScreen FBW7–phospho-cyclin E peptide binding, activator screen; normalized activity (activation), % at 26.1 µM; 650,000 tested, 0.13% active; in the data active means normalized activity above about 1.9%;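 further: purified mutant Fbw7 with reduced substrate affinity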
TEAD-YAP inh: TEAD-YAP interaction inhibition. HEK-TIYL cells, TEAD-Gal4/YAP UAS-luciferase luminescence. inhibition, % at 9.12 µM. 640,000 tested, 1.4% active; in the data active means inhibition above about 32%;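 further: 0% = median of test compound wells and 100% = reference inhibitor wells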
GPR151 ag: human GPR151 activation. Q8TDV0. PathHunter beta-arrestin GPR151 cells, luminescence. activation, % at 11.2 µM. 650,000 tested, 1% active; in the data active means activation above about 4.9%;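 further: 0% = median of compound wells and 100% = cells with positive control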
MITF inh: blocks human microphthalmia-associated transcription factor. O75030. AlphaScreen MITF homodimerization, bead proximity signal. inhibition, % at 2.6 µM. 650,000 tested, 0.91% active; in the data active means inhibition above about 50%;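 further: 0% = vehicle wells with protein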
Target sequence (O75030 whole entry, looked up): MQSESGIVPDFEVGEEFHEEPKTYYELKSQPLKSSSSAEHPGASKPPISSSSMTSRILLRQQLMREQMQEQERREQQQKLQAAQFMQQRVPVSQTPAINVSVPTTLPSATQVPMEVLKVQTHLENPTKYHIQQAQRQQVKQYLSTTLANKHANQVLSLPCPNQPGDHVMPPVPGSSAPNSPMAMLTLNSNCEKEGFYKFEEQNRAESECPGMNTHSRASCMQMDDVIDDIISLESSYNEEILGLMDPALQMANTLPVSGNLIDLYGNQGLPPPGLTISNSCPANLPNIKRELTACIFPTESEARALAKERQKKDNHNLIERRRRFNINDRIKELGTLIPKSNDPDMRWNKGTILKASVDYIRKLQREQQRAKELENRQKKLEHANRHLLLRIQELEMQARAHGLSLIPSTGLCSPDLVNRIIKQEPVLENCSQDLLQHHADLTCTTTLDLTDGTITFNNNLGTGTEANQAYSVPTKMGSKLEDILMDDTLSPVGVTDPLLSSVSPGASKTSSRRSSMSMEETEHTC
MITF inh conf: confirmation of human MITF inhibitors. shares compounds with MITF inh. AlphaScreen MITF homodimerization, biotin/His-MITF beads. inhibition, % at 2.6 µM. 4,700 tested, 16% active;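 active means inhibition above a cutoff derived from the DMSO control wells, cut at about 28% in these data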;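 further: 0% = MITF dimer wells with DMSO only; inhibitors lower the bead chemiluminescence by keeping MITF from dimerizing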
AlphaScreen DR: AlphaScreen optical interference, dose response counter-screen. shares compounds with MITF inh. AlphaScreen optical interference counterscreen, cell-free. IC50, µM. 480 tested, 6% active. AID 1259373; call rule not given here
AlphaScreen intf2: counter-screen: compounds optically interfering with AlphaScreen; LysRS AlphaScreen counterscreen, signal interference, triplicate; inhibition, % at 2.6 µM; 4,700 tested, 7.6% active; shares compounds with MITF inh;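 active means inhibition above a cutoff derived from the DMSO control wells, cut at about 30% in these data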
* marks the source's active call; other numbers are inactive results; . = no result shown.

SMILES	FBW7 act	TEAD-YAP inh	GPR151 ag	MITF inh	MITF inh conf	AlphaScreen intf2	others
CCC(CC)N1CCN(Cc2ccco2)CC1	0	-5	-1	53*	6	2
COc1ccccc1C(=O)Nc1cc(C(=O)c2ccccc2)ccc1N1CCOCC1	0	14	-2	15	.	.
O=C(O)c1cc([N+](=O)[O-])cc2c1-c1c(cc([N+](=O)[O-])cc1[N+](=O)[O-])/C2=C/c1ccco1	-2	3	0	62*	68*	22	AlphaScreen DR=>6.5
CC(=O)c1ccc(NC(=O)CNCC(c2ccccc2)N(C)C)cc1 (configuration not stated)	-1	12	1	66*	-7	0
Oc1c(Cl)cc(CN2CCCCC2)c2cccnc12	-1	83*	1	110*	110*	101*
CCN(CC)CCN(C)Cc1ccc(SC)cc1	0	-1	0	37	.	.
COc1ccc(OCC(=O)Nc2nc3ccccc3[nH]2)cc1	0	-23	3	-11	.	.
COc1ccc(Cc2nnc(N/N=C/c3cccs3)[nH]c2=O)cc1OC	-1	4	-1	-9	.	.
CCN1CCN(CCCOc2ccc3ccccc3c2Br)CC1	0	-19	0	61*	7	15
O=C(Cn1nnc(-c2ccc(Cl)cc2-n2cnnn2)n1)Nc1ccc(F)c(Cl)c1	0	13	0	-6	.	.
COc1ccc(CNC(=O)CN(C)Cc2ccc(C(C)(C)C)cc2)cc1	0	0	0	74*	-21	2
c1ccc(C2CCC(N3CCN(Cc4ccco4)CC3)CC2)cc1 (configuration not stated)	0	-9	0	67*	4	6
CC(C)[C@H]1NC(=O)[C@H]2CN(C(=O)c3ccccc3)CCN2C1=O	0	-12	1	4	.	.
Cc1cc(C(C)(C)C)ccc1OCCOCCN1CCOCC1	0	3	1	73*	-12	11
COc1cc(CN2CCN(Cc3ccc(C(F)(F)F)cc3)CC2)cc(OC)c1OC	1	19	0	85*	4	17
CC1(C)C(c2cccs2)=[N+]([O-])C2(CCCCCC2=O)N1O (configuration not stated)	0	4	1	8	.	.
CNC(=O)CN1CCN(Cc2nc3ccc(OC)cc3[nH]2)CC1	0	3	0	80*	12	12
Cc1c(S(=O)(=O)Nc2cccc(Cl)c2)c(=O)n(C)c(=O)n1C	0	-2	0	2	.	.
CCc1ccc(N2C(=O)NC(=O)/C(=C/c3cccc(F)c3)C2=O)cc1	0	10	3	12	.	.
CC(C)c1ccc(OCC(=O)N/N=C/c2ccccc2O)cc1	0	3	-1	-11	.	.
CCC(=O)N(CCc1ccc(OC)cc1)C1CC(=O)N(c2ccc(Br)cc2)C1=O (configuration not stated)	0	6	0	-1	.	.
O=C(CC1OC(=O)C(Br)=C1Br)CC1OC(=O)C(Br)=C1Br (configuration not stated)	-1	1	-1	74*	14	2
O=[N+]([O-])c1ccc(Sc2nnnn2-c2ccccc2)c([N+](=O)[O-])c1	0	-9	-1	3	.	.
Cc1ccc(O)c(N=Nc2ccc(S(=O)(=O)O)cc2)c1	0	14	-7	9	.	.
COc1cc(OC)cc(C(=O)N2CCN(Cc3ccc4ccccc4c3)CC2)c1	0	6	-2	39	.	.
SMILES	FBW7 act	TEAD-YAP inh	GPR151 ag	MITF inh	MITF inh conf	AlphaScreen intf2	others
CC(C)(C)c1ccc(S(=O)(=O)N/N=C/c2ccccc2[N+](=O)[O-])cc1	0	13	0	13	.	.
O=C(N/N=C/c1cc([N+](=O)[O-])ccc1Cl)c1cccnc1	0	-6	0	-3	.	.
CCCCCN1C(=O)C(=O)c2ccccc21	0	-1	2	-3	.	.
COc1ccc2c(c1)C1NC(=S)N(c3cccc(C)c3)C(C)(O2)C1C(=O)Nc1ccc(C)cc1C (configuration not stated)	0	6	1	57*	31*	20	AlphaScreen DR=>5.7
Cc1nc(NCc2c(C)nn(C)c2Cl)sc1-c1ccn(C2CCOC2)n1 (configuration not stated)	0	3	2	54*	4	-3
COc1cc(C=Nc2ccc(N(C)C)cc2)cc(I)c1O	1	21	1	77*	45*	30	AlphaScreen DR=>6.5
CN(C)/C=C/C=C/C(=O)c1ccccc1N(C)C	0	3	1	-6	.	.
COc1cccc(CN2CCN(Cc3ccccc3C(F)(F)F)CC2)c1OC	0	-9	0	67*	0	9
CS(=O)(=O)N1CCN=C1SCc1ccccc1F	0	-11	1	52*	14	8
CC1=NN(c2ccccc2)C(=O)C12CC(C)=C(C)CS2 (configuration not stated)	0	-7	0	-5	.	.
C#CCNc1ccc([N+](=O)[O-])cc1[N+](=O)[O-]	1	-4	0	4	.	.
CC(C(=O)NC12CC3CC(CC(C3)C1)C2)N(C)CCOc1ccccc1 (configuration not stated)	0	2	-2	51*	5	15
c1ccc(CN2CCCC2c2nc(-c3ccncc3)n[nH]2)nc1 (configuration not stated)	-1	-6	0	101*	92*	100*
Oc1oc(-c2ccccc2Br)nc1C=Nc1ccc(Br)cc1	0	-1	1	-3	.	.
COc1ccccc1Cc1nc2ccccc2nc1SCC(=O)Nc1ccc(OC)c(OC)c1	0	-26	4	73*	4	-6
Fc1ccccc1CN1CCC(N2CCN(c3ccccc3)CC2)CC1	0	-4	-1	53*	2	9
CN(C)N(C(=O)c1ccccc1)C(=O)c1ccccc1	0	0	0	-2	.	.
CCC1Oc2ccc(Cl)cc2NC1=S (configuration not stated)	0	4	1	7	.	.
COc1ccc(C(=O)Nc2ccc(-c3csc(C)n3)cc2)c(OC)c1	0	-31	-1	-10	.	.
